In all, about 310,000 compounds went through this assay and about 14,000 (4.5%) showed an effect of 50% or more. Effects have a minus sign here. For the sample, strong results were picked, then their nearest neighbours and some compounds at random.

We go through 61 compounds from PMC4336329 (PLoS ONE, 2015).
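Further: peak tail current of the secondary pulse compared with the same well before compound.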

The assay deals with human ether-à-go-go-related gene (hERG) potassium channel (human, UniProt Q12809). In words: primary screen, population patch clamp on CHO cells stably expressing hERG; higher = less effect of the substance.
Sequence of human ether-à-go-go-related gene (hERG) potassium channel (Q12809 whole entry, looked up): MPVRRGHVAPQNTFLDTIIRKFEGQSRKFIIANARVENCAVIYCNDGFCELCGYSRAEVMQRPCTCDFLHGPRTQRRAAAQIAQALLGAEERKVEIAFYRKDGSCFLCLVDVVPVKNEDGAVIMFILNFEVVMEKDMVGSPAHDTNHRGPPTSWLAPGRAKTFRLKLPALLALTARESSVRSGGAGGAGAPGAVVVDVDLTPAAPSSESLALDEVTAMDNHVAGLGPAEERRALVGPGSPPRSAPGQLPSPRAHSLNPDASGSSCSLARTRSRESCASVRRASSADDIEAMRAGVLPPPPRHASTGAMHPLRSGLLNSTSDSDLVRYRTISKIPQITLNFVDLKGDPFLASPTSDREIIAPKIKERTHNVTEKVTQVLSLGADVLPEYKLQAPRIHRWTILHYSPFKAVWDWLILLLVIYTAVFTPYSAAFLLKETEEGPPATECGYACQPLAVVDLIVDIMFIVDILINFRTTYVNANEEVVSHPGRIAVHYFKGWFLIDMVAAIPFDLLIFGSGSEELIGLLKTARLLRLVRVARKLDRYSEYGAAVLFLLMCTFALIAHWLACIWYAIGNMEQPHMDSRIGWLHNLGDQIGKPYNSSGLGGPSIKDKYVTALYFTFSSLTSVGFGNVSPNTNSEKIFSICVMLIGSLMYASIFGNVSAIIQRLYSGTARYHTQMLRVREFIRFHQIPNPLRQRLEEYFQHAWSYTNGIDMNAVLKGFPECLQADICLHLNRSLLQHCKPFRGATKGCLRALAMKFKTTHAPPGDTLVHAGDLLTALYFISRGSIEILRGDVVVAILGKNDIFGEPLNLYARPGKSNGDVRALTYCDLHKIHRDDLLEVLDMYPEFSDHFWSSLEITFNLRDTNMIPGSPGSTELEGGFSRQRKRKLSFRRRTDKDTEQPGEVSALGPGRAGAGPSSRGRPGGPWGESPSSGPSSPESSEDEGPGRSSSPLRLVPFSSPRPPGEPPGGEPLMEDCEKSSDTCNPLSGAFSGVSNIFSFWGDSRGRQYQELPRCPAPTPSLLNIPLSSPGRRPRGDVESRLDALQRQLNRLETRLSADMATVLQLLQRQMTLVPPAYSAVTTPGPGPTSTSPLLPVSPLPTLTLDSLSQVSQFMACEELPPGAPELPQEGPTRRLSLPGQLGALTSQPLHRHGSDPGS
With `COc1ccc(OC)c(NC(=O)CSc2nnc(-c3ccco3)o2)c1`, the “hERG current change (%, negative = inhibition) at 10uM” value turned out to be -15.7%.
Take `Nc1c(CO)nnn1-c1ccccc1`: the “hERG current change (%, negative = inhibition) at 10uM” value is given as 4.7%.
The figure for `O=C(O)c1cccc2c(-c3ccccc3)c(-c3ccccc3)[nH]c12` is 18.5%; for `COc1ccc(CNC(=O)c2ccc(N3CCOCC3)c([N+](=O)[O-])c2)cc1` it is -52.1%.
For the compound `CCc1nc2ccccc2n1CC(=O)N1CCN(Cc2ccccc2)CC1`, the “hERG current change (%, negative = inhibition) at 10uM” value is -61.5%.
Regarding `CCOC(=O)C1C(=O)C=C(c2ccc(C)cc2)CC1c1ccccc1` (stereo not shown), the “hERG current change (%, negative = inhibition) at 10uM” value is 28.2%.
The figure for `Cc1cccc(NC(=O)c2ccccc2NC(=O)C(C)(C)C)n1` is -0.982%; for `COc1cc(NC(=O)Cc2ccccc2)ccc1NC(=O)c1ccco1` it is 18.5%; for `Cc1ccccc1N1CCN(C2CCCN(C(=O)CCN3CCCO3)C2)CC1` (stereo not shown) it is -0.397%.
`CCCCOc1ccc(C(=O)N2CCN(CC(=O)Nc3ccc(C)cc3)CC2)cc1OC`: the “hERG current change (%, negative = inhibition) at 10uM” value turned out to be -47.1%.
Take `Cc1ccc2sc(N(CCN(C)C)C(=O)c3ccc4ccccc4c3)nc2c1C.Cl`: the “hERG current change (%, negative = inhibition) at 10uM” value is 18.7%.
As to `O=C(NCC(=O)N1CCOCC1)OCc1ccccc1`, the “hERG current change (%, negative = inhibition) at 10uM” value was -30.8%.
The figure for `O=C(c1ccccc1)N1N=C(c2ccccc2O)CC1c1ccccc1` (stereo not shown) is 6.88%; for `Cc1ccc(C)c(N2CCN(S(=O)(=O)c3ccc4c(c3)CC(=O)N4C)CC2)c1` it is -19.4%; for `CCOc1nc(NCCO)nc(Nc2ccc([N+](=O)[O-])cc2)n1` it is -9.66%.
With `O=C1c2ccccc2C(=O)N1CCCCN(C(=O)c1ccco1)c1ccc(Cl)cc1` the figure was -55.7%; with `Clc1ccc(Nc2nc(NCCN3CCOCC3)nc(N3CCOCC3)n2)cc1`, -56%.
The figure for `C=CCc1ccc(OC(=O)c2ccccc2)c(OC)c1` is 5.73%.
On to `CCc1ccccc1NC(=O)CSc1nc(-c2ccccc2)nn1C(=O)c1cccc([N+](=O)[O-])c1`, for which the “hERG current change (%, negative = inhibition) at 10uM” value is reported as -0.129%.
As to `Cc1cccc(NC(=S)N(CCCN(C)C)Cc2cc3cc4c(cc3[nH]c2=O)OCO4)c1`, the “hERG current change (%, negative = inhibition) at 10uM” value was -52.7%.
As for `CC1(C)Cc2c(cnn2-c2ccc(F)cc2)C(NC(=O)CCCN2CCCCC2=O)C1` (stereo not shown), the “hERG current change (%, negative = inhibition) at 10uM” value is 2.89%.
Consider `COc1ccc(CNc2nc3ccccc3n2Cc2ccccc2)cc1OC`, for which the “hERG current change (%, negative = inhibition) at 10uM” value was -44.7%.
With `CCn1c(=O)cc(OCC(=O)NCCC(C)C)c2ccccc21`, the “hERG current change (%, negative = inhibition) at 10uM” value is 0.0582%.
Take `O=[N+]([O-])c1cc(-c2nnc(N3CCOCC3)c3ccccc23)ccc1N1CCOCC1`: the “hERG current change (%, negative = inhibition) at 10uM” value came to -40.3%.
Turning to `CC(=O)O[C@@H]1/C=C/[C@](C)(O)C[C@@H](C)C/C=C/[C@H]2[C@H](O)C(C)=C(C)[C@H]3[C@H](Cc4ccccc4)NC(=O)[C@@]123`, the “hERG current change (%, negative = inhibition) at 10uM” value is on record as -15.4%.
As for `O=S(=O)(Cc1ccccc1)Nc1cccc(F)c1`, the “hERG current change (%, negative = inhibition) at 10uM” value amounted to 15.2%.
As for `O=C(CCN1C(=O)COc2ccccc21)NCc1cccnc1`, the “hERG current change (%, negative = inhibition) at 10uM” value was 6.28%.
Regarding `CCN1C(=O)CC(C(=O)Nc2ccc(F)cc2)SC1=Nc1ccc2c(c1)OCO2` (stereo not shown), the “hERG current change (%, negative = inhibition) at 10uM” value is reported as -13.5%.
The figure for `COc1nc(NCCN2CCOCC2)nc(Nc2ccc([N+](=O)[O-])cc2)n1` is -50.7%; for `COC(=O)c1cc(-c2c(-c3ccc4c(c3)OCO4)noc2-c2ccsc2)cc([N+](=O)[O-])c1` it is 10.7%; for `CCc1cccc(C)c1N(C(=O)Cn1c(=O)[nH]c2ccccc21)C(C)COC` (stereo not shown) it is -4.31%.
Take `COc1ccc(/C=C/C2=CCN(C)CC2)cc1.Cl`: the “hERG current change (%, negative = inhibition) at 10uM” value was -19.7%.
`CCOC(=O)c1c(NC(=O)CSc2nccn2C)sc(C(=O)NC)c1C`: the “hERG current change (%, negative = inhibition) at 10uM” value is -11.5%.
As for `c1ccc(Cn2c3ccccc3c3nnc(SCCN4CCCCC4)nc32)cc1`, the “hERG current change (%, negative = inhibition) at 10uM” value is given as -67.7%.
Turning to `O=C1NC(=O)N(c2ccccc2)C(=O)/C1=C\c1ccc2c3c(cccc13)CC2`, the “hERG current change (%, negative = inhibition) at 10uM” value was determined as -20.4%.
In the case of `COc1cc(NC(=O)COC(=O)/C=C/c2ccc(Cl)cc2Cl)cc(OC)c1`, the “hERG current change (%, negative = inhibition) at 10uM” value is recorded as 5.23%.
Turning to `Br.CCCCn1c(=N)n(CC(=O)c2ccc(OC)cc2)c2ccccc21`, the “hERG current change (%, negative = inhibition) at 10uM” value is -73.6%.
With `Cn1c(N2CCOCC2)nc2c1c(=O)n(Cc1ccc(Cl)c(Cl)c1)c(=O)n2C`, the “hERG current change (%, negative = inhibition) at 10uM” value is -50.5%.
With `CCOC(=O)C1(CCOc2ccccc2)CCN(Cc2cccc(F)c2)CC1` the figure was -65.4%; with `c1ccc(-c2[nH]ncc2-c2nc3ccccc3[nH]2)cc1`, -11%; with `O=c1cc(CSc2nnc(Nc3ccccc3)s2)nc2sccn12`, -27.6%.
With `OCCCNc1nc(-c2ccc(Cl)cc2)nnc1-c1ccccc1`, the “hERG current change (%, negative = inhibition) at 10uM” value is listed as -40%.
As for `Cc1cc2oc(C(=O)N3CCN(CCc4ccccn4)CC3)c(C)c2cc1C`, the “hERG current change (%, negative = inhibition) at 10uM” value worked out at -21.2%.
With `Cn1cc(CN2CCCC(CNS(=O)(=O)c3cccc4cccnc34)C2)cn1` (stereo not shown), the “hERG current change (%, negative = inhibition) at 10uM” value was 5.77%.
On to `COc1ccc(Cl)cc1NC(=O)CCS(=O)(=O)c1ccc(Br)cc1`, for which the “hERG current change (%, negative = inhibition) at 10uM” value is listed as 3.8%.
With `COc1ccc(NC(=S)NCCCN2CCCC2)cc1`, the “hERG current change (%, negative = inhibition) at 10uM” value is 5.95%.
For the compound `O=C(C1CCCN(S(=O)(=O)c2cccc3nsnc23)C1)N1CCCCCC1` (stereo not shown), the “hERG current change (%, negative = inhibition) at 10uM” value is reported as -16.8%.
Turning to `Cc1cccc(NC(=O)c2cc3ccccc3o2)c1`, the “hERG current change (%, negative = inhibition) at 10uM” value came to -19.8%.
The figure for `CCc1cc(=O)oc2c3c(cc(OCC(=O)NCCCOC)c12)OC(C)(C)CC3` is 8.45%; for `CCCCCCn1c(CN2CCN(C(=O)OCC)CC2)nc2c1c(=O)n(C)c(=O)n2C` it is -53.5%.
`O=C(c1cccc(S(=O)(=O)N2CCN(c3ccc(F)cc3)CC2)c1)N1CCCCCCC1`: the “hERG current change (%, negative = inhibition) at 10uM” value turned out to be -45.2%.
For the compound `COC(=O)c1ccccc1NC(=O)Cn1nc2n(C)c3ccccc3n2c(=O)c1=O`, the “hERG current change (%, negative = inhibition) at 10uM” value came to -3.54%.
Consider `COc1ccc(CNC(=O)C(=O)NCC2OCCN2S(=O)(=O)c2ccc(F)cc2)cc1` (stereo not shown), for which the “hERG current change (%, negative = inhibition) at 10uM” value was -3.41%.
In the case of `COc1ccccc1C(=O)Nc1ccc2c(c1)nc(CN1CCN(C(C)=O)CC1)n2C`, the “hERG current change (%, negative = inhibition) at 10uM” value is -80%.
Consider `CC1=CC(C)C2COC(c3ccc[n+](C)c3)C1C2C.[I-]` (stereo not shown), for which the “hERG current change (%, negative = inhibition) at 10uM” value is given as 14.3%.
In the case of `CCCn1c(N2CCN(C(=O)Nc3ccccc3)CC2)nc2ccccc21`, the “hERG current change (%, negative = inhibition) at 10uM” value is given as -35.9%.
With `CCN(Cc1ccccc1)C(=O)CCc1nc(-c2ccc(C)cc2)no1` the figure was -12.1%; with `Cc1c(C(=O)N2CCN(c3ncccn3)CC2)oc2ccc(Cl)cc12`, -23.3%; with `CC(=O)Nc1ccc(C(=O)NC(C)c2ccc(-n3ccnc3)cc2)cc1` (stereo not shown), 7.74%.
Consider `Cc1cc(C)nc(NC(=O)c2ccc(C)c(C)c2)n1`, for which the “hERG current change (%, negative = inhibition) at 10uM” value was 18%.
Consider `CCn1c(N2CCN(C(=S)Nc3ccc(OC)cc3)CC2)nc2ccccc21`, for which the “hERG current change (%, negative = inhibition) at 10uM” value is reported as -68.3%.
